Experimental data: the supplement of paper PMC12067093, “Discovery and optimisation of a covalent ligand for TRIM25 and its application to targeted protein ubiquitination” (Chemical Science, 2025)
Targets with the largest changes are over-represented here; the source holds about 21,000 in all.

Compound: CC1Cc2ccccc2N1C(=O)C1CCCN(C1)C(=O)CCl (mixture of isomers) [TRIM25 ligand 11 (diastereomer mixture)]
Assay: probe-labelled cysteine peptide fold change vs DMSO (competition) (log2 fold change); higher = less target engagement (more negative = stronger competition)
Conditions: THP-1, incubation time: 4 h
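Further: competitive chemoproteomic profiling in live THP-1 cells with an iodoacetamide desthiobiotin (IA-DTB) probe, comparing probe-labelled peptide intensities in compound-treated cells against DMSO-treated controls.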

UniProt O15160, sequence (O15160 whole entry, looked up): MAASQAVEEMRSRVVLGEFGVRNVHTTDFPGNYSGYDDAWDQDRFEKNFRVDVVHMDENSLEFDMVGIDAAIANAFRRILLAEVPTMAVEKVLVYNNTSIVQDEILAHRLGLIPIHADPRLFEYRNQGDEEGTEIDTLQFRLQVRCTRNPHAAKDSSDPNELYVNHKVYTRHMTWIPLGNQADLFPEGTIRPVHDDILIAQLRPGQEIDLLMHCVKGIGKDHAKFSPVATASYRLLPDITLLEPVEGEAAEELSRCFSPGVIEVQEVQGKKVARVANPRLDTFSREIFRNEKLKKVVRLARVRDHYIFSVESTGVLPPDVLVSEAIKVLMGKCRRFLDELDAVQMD
UniProt Q9UIL8, sequence (Q9UIL8 whole entry): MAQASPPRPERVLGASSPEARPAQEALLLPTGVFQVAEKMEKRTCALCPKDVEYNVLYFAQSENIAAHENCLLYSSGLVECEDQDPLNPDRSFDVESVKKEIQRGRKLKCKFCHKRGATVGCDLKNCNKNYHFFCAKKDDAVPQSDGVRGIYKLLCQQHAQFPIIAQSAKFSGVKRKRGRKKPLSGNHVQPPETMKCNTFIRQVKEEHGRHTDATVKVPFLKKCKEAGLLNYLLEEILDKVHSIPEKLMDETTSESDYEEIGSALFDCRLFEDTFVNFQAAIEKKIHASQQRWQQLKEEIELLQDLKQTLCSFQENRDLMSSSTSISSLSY
UniProt P12955, sequence (P12955 whole entry, looked up): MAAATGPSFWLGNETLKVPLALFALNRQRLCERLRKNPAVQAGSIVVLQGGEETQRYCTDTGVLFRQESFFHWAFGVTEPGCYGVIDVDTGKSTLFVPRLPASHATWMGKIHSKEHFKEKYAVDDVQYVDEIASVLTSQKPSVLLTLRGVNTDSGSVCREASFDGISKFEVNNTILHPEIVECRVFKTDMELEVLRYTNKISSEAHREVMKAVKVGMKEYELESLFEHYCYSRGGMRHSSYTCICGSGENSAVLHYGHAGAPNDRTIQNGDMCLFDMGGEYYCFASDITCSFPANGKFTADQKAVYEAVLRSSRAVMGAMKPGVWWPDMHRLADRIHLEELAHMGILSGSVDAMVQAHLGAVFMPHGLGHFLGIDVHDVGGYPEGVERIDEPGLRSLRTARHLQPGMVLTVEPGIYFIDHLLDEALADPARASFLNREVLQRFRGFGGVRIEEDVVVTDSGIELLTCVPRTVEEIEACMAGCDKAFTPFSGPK
UniProt Q9BZL4, sequence (Q9BZL4 whole entry, looked up): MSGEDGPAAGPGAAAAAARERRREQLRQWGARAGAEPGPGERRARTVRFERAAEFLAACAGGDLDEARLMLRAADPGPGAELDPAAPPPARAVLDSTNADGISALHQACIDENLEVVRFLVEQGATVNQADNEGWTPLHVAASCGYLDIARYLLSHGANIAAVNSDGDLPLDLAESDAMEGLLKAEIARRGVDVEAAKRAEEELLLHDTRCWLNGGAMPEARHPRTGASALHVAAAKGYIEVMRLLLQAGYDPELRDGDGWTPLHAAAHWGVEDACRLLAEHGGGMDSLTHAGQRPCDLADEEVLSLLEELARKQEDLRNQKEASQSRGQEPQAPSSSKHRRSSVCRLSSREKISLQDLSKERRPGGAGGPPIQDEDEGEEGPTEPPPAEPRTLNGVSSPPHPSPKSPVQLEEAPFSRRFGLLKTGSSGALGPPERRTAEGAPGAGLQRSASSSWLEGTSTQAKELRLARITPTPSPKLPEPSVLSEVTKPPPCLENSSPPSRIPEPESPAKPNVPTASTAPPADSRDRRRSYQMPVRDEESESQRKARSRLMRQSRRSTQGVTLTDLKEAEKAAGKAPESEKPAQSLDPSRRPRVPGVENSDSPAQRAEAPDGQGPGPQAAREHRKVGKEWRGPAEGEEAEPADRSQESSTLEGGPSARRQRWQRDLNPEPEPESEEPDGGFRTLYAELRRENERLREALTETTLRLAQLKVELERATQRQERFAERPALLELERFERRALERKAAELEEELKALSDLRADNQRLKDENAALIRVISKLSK
UniProt Q99570, sequence (Q99570 whole entry, looked up): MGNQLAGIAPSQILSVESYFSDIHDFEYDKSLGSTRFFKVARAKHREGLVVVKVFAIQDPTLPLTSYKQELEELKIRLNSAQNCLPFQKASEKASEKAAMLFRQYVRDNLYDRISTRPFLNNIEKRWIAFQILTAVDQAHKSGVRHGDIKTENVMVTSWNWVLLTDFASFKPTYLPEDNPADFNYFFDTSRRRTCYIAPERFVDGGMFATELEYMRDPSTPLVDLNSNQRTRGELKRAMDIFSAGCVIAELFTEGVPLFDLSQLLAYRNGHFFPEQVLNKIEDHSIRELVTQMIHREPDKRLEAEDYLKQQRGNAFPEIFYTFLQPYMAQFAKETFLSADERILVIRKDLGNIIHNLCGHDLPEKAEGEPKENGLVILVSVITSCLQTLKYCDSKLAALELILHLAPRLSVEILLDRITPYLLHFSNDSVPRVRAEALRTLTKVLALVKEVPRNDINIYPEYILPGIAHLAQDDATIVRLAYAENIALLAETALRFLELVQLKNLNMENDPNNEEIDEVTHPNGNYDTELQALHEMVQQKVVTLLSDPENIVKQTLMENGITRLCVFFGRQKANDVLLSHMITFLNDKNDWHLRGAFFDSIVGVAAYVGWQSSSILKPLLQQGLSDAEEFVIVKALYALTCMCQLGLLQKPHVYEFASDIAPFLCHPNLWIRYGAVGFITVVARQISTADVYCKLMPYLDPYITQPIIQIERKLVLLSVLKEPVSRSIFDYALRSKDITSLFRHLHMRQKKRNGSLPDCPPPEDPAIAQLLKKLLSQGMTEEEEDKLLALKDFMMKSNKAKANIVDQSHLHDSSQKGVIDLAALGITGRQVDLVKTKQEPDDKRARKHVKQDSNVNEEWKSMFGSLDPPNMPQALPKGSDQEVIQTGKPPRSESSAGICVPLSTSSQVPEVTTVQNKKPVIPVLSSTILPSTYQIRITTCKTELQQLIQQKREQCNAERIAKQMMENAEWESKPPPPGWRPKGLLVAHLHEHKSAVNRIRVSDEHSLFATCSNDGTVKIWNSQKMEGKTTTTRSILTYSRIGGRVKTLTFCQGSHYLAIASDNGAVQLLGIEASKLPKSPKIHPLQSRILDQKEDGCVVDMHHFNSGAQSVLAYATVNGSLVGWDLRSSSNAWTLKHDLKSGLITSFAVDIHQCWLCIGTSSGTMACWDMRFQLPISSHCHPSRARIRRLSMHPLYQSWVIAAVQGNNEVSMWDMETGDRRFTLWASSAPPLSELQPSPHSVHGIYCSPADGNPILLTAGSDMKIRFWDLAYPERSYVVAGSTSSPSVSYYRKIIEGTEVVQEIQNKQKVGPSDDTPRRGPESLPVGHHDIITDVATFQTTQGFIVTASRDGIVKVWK

| Target | probe-labelled cysteine peptide fold change (10 µM) | probe-labelled cysteine peptide fold change (50 µM) |
| --- | --- | --- |
| POLR1C_O15160_214_PVHDDILIAQLRPGQEIDLLMHCVK (UniProt O15160) | -0.00122 | -0.0368 |
| PECAM1_P16284_109_CTVIVNNK (UniProt P16284) | 0.126 | 0.476 |
| PIK3R4_Q99570_955_EQCNAER (UniProt Q99570) | -0.0631 | -0.105 |
| PPP1R12C_Q9BZL4_297_LLAEHGGGMDSLTHAGQRPCDLADEEVLSLLEELAR (UniProt Q9BZL4) | 0.136 | -0.278 |
| PEPD_P12955_158_GVNTDSGSVCR (UniProt P12955) | 0.0721 | -0.0568 |
| PHF11_Q9UIL8_135_NYHFFCAK (UniProt Q9UIL8) | -0.0148 | 0.156 |
